Pf Dd2 growth – qHTS Primary assay for Inhibitors of Plasmodium falciparum Dd2 growth in vitro; P. falciparum Dd2 growth, SYBR Green, 72 h; Potency, µM (series often up to 28.9 µM), usual class: inhibitors; actives 4.3% (n = 120,000); active = well fitted inhibition curve with a large enough effect; also: nearly all actives have a fitted effect of over 65% in size
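Readout: SYBR Green fluorescence, 485 nm excitation, 535 nm emission, after ~16 h lysis at 37C. Before that, Dd2-infected red cells (2.5% hematocrit) grew 72 h with compound, 29 uM top final concentration.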
Each line names hits and unclear results; the compound was inactive in the other large screens. This excerpt belongs to a sample that is enriched for hits.

CN(Cc1ccccc1)C1(C(=O)NC2CCC(O)CC2)Cc2ccccc2C1 (configuration not stated)	none
CCOC(=O)C1=C(C)N=C2SCCC(=O)N2C1c1ccc(OCc2ccccc2)cc1 (configuration not stated)	none
Cc1cc(C(F)(F)F)nn1CC(=O)N1CCCCCCN(C)C(=O)[C@@H]2CCC[C@@H]21	none
CCc1ccccc1N(CC)C(=O)C1CCN(c2ncnc3c2nc2n3CCCCC2)CC1	Pf Dd2 growth 11.2µM
Cc1cc2nc3n(c(=O)c2n1CC(=O)Nc1ccc(F)c(F)c1)CCC3	none
O=C(CCS(=O)(=O)c1ccccc1)N(Cc1cccnc1)c1nc2ccc(Cl)cc2s1	none
CCc1nnc2ccc(NC3CC3)nn12	none
COc1cc(C2C(C(=O)Nc3ccccc3)=C(C)Nc3nc(SCc4ccccc4F)nn32)cc(OC)c1OC (configuration not stated)	none
c1cc(-c2nc(CC3CCCNC3)no2)ccn1 (configuration not stated)	none
Cc1ccccc1CNC(=O)CCn1ccn2nc3c(c2c1=O)CCCC3	none
COc1ccc(NC(=O)CN2C(=O)NC3(CCS(=O)(=O)CC3)C2=O)cc1	none
C=CCNC(=O)[C@@H]1Cc2cn(CC=C)c3cccc(c23)[C@H](CC(C)C)N1	Pf Dd2 growth 14µM
CCOc1ccccc1CN1CCC2(CCN(C(C)=O)CC2)Oc2ccccc21	none
COc1ccc(NCc2cccn2-c2nnc(N3CCC(C)CC3)s2)c(OC)c1	Pf Dd2 growth 11.2µM
COc1ccc(Cn2c(C3CCN(C(=O)C4CCCCC4)CC3)n[nH]c2=O)cc1	none
COc1ccc2c(c1)OCC(C(=O)NCCNc1cc(C)ccn1)C2 (configuration not stated)	none
CCc1ccc(C(=O)CC2(O)C(=O)N(Cc3ccc(C)cc3)c3ccccc32)cc1 (configuration not stated)	none
C[C@H](NC(=O)C[C@@H]1c2nc(NC(=O)c3ccc(F)cc3)sc2C[C@@H]2[C@](C)(CO)[C@H](O)CC[C@]21C)c1ccccc1	Pf Dd2 growth 2.51µM
CCOC(=O)c1cnc2c(C)c(Cl)ccc2c1Nc1ccc(C)cc1C	none
COc1ccc(CCC(=O)N2CCC3(CC2)CC(Cc2nc(-c4cnccn4)no2)CCO3)cc1 (configuration not stated)	none
O=C1OC[C@@H]2CCN(C3CCC3)Cc3ccc(F)cc3N12	none
Cc1cccc2c(C3CCN(C(=O)c4c(Cl)cc(Cl)cc4Cl)CC3)c[nH]c12	none
O=C(N[C@@H](Cn1ccc(=O)[nH]c1=O)C(=O)O)C1CC1	none
O=C1CC(c2n[nH]c(C3CCOCC3)n2)CN1Cc1cccnc1 (configuration not stated)	none
CC(O)CCNS(=O)(=O)c1ccc2c(c1)CN(C(=O)CCn1cccn1)CC2 (configuration not stated)	none
Cc1cccc(C(=O)N2CCC3(CC2)N=C(c2ccc(Cl)cc2)NO3)c1	none
CC1(CNC(=O)c2ccoc2)CCOCC1	none
COc1cccc(CN2CCC3(CC2)CC(O)CCO3)c1OC (configuration not stated)	none
O=C(NC1CCN(c2cc(-c3ccccc3)[nH]n2)CC1)c1ccc(F)c(Cl)c1	none
O=C(CCc1nnn2c1CNCC2)NC1CC1	none
O=C1NC(=NC2CCCCC2)C2(CCCN(Cc3cccnc3)C2)N1c1cccnc1 (configuration not stated)	none
Cn1nccc1C(=O)NCc1ccc2c(c1)CCN2C(=O)c1ccc(F)cc1	none
Cc1noc(-c2cccn3c(CNC(=O)c4cccc(N(C)C)c4)nnc23)n1	Pf Dd2 growth 0.56µM
Cc1nc2c(c(-c3ccc(O)cc3)n1)CN(Cc1ccc(C(F)(F)F)cc1)CCC2	Pf Dd2 growth 0.89µM
O=C1CC(c2ccccc2)N(C(=O)CNC(=O)c2ccsc2)CCCCCCN1 (configuration not stated)	none
C[C@H]1CN(C(=O)Nc2ccc(F)cc2F)C[C@@H]1c1nc(-c2ccccc2)no1	none
CCc1ccc(-n2c(=O)c3c4c(sc3n(CC(=O)c3ccc(Br)cc3)c2=O)CCC4)cc1	none
CCOc1ccc(-c2nnc(SCC(=O)Nc3ccc(C)cc3Cl)o2)cc1	none
O=C(c1ccc2c(c1)OCCO2)N(Cc1cccnc1)c1nc2ccc(Cl)cc2s1	none
COc1ccc(C(=O)N2CCC3(CC2)N(C)C(=O)CS3(=O)=O)cc1F	none
CCOCc1cc(CN2CCN(c3cccc(C(F)(F)F)c3)CC2)c(O)c2ncccc12	Pf Dd2 growth 2.82µM
Cc1c(C(=O)OC2CCC(C)CC2)[nH]c2c1C(=O)CC(c1ccccc1Cl)C2 (configuration not stated)	none
COCCCNc1ncnc2onc(-c3ccc(F)cc3)c12	none
Cc1cccc(C(=O)N2CC(c3noc(C4CCCN4CC4CC4)n3)C2)c1 (configuration not stated)	none
COc1ccc(CC(=O)Nc2sc3c(c2C(=O)Nc2ccc(C)cc2)CCCCC3)cc1	none
Cc1nc(CC(=O)N2CCCC(C(=O)NCCCO)C2)cs1 (configuration not stated)	none
COc1ccc(-n2nc3n(c2=O)CCN(CC2CCCCC2)C3)cc1	none
CCOc1ccccc1C(=O)N1CCC[C@H]1c1nc(-c2ccc(C)cc2)no1	none
CN1CCC(Cn2ccc3c(N4CCOCC4)nc(-c4cccc5[nH]ccc45)cc32)CC1	none
CC(C)CCN1CC2(CCN(C(=O)CCC3NC(=O)NC3=O)CC2)OC1=O (configuration not stated)	none
C#CCN(C)C[C@H]1CN2CC[C@H]1C[C@@H]2CNC(=O)Nc1ccccc1	none
c1ccc(CN2CCC(N3CC(OCC4CC4)C34CCOCC4)CC2)cc1 (configuration not stated)	Pf Dd2 growth 5.6µM
CCc1nc(SC)ncc1C(=O)N1CCN(c2cc(Cl)ccc2C)CC1	none
COc1ccc(C(=O)NC2CCN(c3cn[nH]c(=O)c3)CC2)c(OC)n1	none
CCCSC1=NC2(CCN(C(=O)NC3CCCCC3)CC2)N=C1c1ccc(OC)cc1	Pf Dd2 growth 11µM
CCc1noc(-c2cn(C3CCN(C(=O)c4cccc(F)c4)C3)nn2)n1 (configuration not stated)	none
COc1ccc(-n2nc3c(N4CCCC(C(=O)NCCc5ccccc5C)C4)nnc(C)c3c2C)cc1 (configuration not stated)	Pf Dd2 growth 8.9µM
N#Cc1ccc(C(=O)N2C[C@@H](Oc3ccccc3)C[C@H]2C(=O)N2CCCC2)cc1	none
Cc1ccccc1Cn1c(SCc2ccc(C(=O)NCc3cccs3)cc2)nc2ccncc21	Pf Dd2 growth 10µM
COc1ccc(OCC(=O)NCC(c2ccc(OC)cc2)N2CCOCC2)cc1 (configuration not stated)	none
Cc1oc(-c2ccccc2F)nc1Cn1c(SCc2ccccc2F)nc2ccncc21	none
COCC(=O)NC[C@H]1O[C@@H](CO)[C@@H](O)[C@H]1N1CCN(c2ccccc2OC)CC1	none
COc1ccc(C(=O)N2C[C@@H](Oc3cccnc3)C[C@H]2C(N)=O)cc1F	none
CCOC(=O)Cc1cc(C(=O)Nc2ccc(Br)cc2)sc1-c1ccc(C)cc1	Pf Dd2 growth 7.1µM
Cc1nc2c(c(-c3ccc(O)cc3)n1)CN(Cc1cccc3ccccc13)CCC2	Pf Dd2 growth 13µM
CCN1c2cc(C(=O)NCc3ccc(OC)c(OC)c3)ccc2C(=O)N2CCCCCC21 (configuration not stated)	none
COc1ccc2nc3n(c2c1)[C@@H](CNC1CCOCC1)COC3	none
CC(C)n1ccnc1CN1CCCC12CCN(c1ccc(C(F)(F)F)cn1)CC2	Pf Dd2 growth 13µM
COC(=O)c1cc2sccc2n1Cc1ccc(F)cc1	none
